VP16 counter: inhibits Gal4-VP16 luciferase reporter, ROR gamma counter-screen | Potency, µM (series often up to 53.6 µM), most hits filed as inhibitors | actives 3.5% (n = 310,000) | AID 2546 | Drosophila S2 Gal4-VP16 UAS-luciferase, luminescence, 20 h;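 note: Gal4-VP16 expression switched on by copper sulfate through the metallothionein promoter; nearly all actives have a fitted effect of over 50% in size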
RORgamma inh: inhibitors of mouse ROR gamma transcriptional activity. P51450. Drosophila S2 Gal4-RORgamma UAS-luciferase reporter, 20 h. Potency, µM (titrated, usually from 53.6 µM), most hits filed as inhibitors. actives 5.4% (n = 310,000); note: nearly all actives have a fitted effect of over 60% in size
Target sequence (P51450 whole entry, looked up, the tested form may be a part): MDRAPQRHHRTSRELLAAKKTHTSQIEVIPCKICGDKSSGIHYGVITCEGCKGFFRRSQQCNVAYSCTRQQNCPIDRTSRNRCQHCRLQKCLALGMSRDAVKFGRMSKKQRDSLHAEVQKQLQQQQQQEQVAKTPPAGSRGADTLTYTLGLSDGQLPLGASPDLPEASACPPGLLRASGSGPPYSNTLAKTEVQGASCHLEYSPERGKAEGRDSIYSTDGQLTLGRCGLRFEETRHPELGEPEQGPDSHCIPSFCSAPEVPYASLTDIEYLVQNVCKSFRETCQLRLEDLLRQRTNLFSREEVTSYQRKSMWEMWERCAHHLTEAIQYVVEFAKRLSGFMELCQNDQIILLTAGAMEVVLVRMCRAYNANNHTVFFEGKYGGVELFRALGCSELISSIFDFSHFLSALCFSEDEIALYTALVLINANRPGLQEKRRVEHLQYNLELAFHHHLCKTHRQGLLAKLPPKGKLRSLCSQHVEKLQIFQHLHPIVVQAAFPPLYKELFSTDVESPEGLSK
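Drosophila S2 cells stably expressing Gal4-DBD/mouse RORγ fusion under metallothionein promoter plus UAS-luciferase; compound 1 h, then 700 uM CuSO4 induction for 20 h at ambient temperature; inhibition read as reduced luminescence.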
DT40 TDP1 CPT: growth inhibition of DT40 Tdp1-/-;hTDP1 cells with camptothecin (screen for TDP1 inhibitors); chicken DT40 Tdp1-/-;hTDP1 cells + 20 nM CPT, ATP luminescence, 48 h; Potency, µM (highest dose often 46.2 µM), usual class: inhibitors; actives 12% (n = 420,000); note: nearly all actives have a fitted effect of over 55% in size
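Chicken DT40 Tdp1-/- cells stably complemented with human TDP1 were seeded at 400 cells/well in medium containing 20 nM camptothecin, exposed to pin-transferred compounds, and grown at 37 °C for at least 48 hr. Viability was read as ATP luminescence.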
LDHA block: LDHA (human) enzyme inhibition; purified LDHA, NADH/diaphorase-resazurin fluorescence; hits give low values; activity change, % (values are at about 110 or 230 µM); actives 0.15% (n = 480,000); AID 1347041; in the data active = activity change below about -30%; inconclusive = mostly about -25% to -30%
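Human LDH5 at 2 nM final in Tris HCl pH 7.4 with 0.06 mM NADH and 0.2 mM pyruvate, reacted 5 minutes at room temperature. Remaining NADH coupled via diaphorase/resazurin; resorufin fluorescence read at 0 and 20 minutes, normalized to enzyme-free and DMSO wells.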
TDP1 cell noCPT: qHTS for Inhibitors of human tyrosyl-DNA phosphodiesterase 1 (TDP1): qHTS in cells in absence of CPT; Potency, µM (top dose mostly 46.2 µM), most hits filed as inhibitors; DT40 Tdp1-/- hTDP1 cells, no CPT, ATP luminescence, 48 h; actives 15% (n = 420,000); AID 686978, 2013; note: nearly all actives have a fitted effect of over 55% in size
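Camptothecin absent (DMSO only). Human TDP1-complemented DT40 knockout cells, 400 cells/well, 37 °C for minimum 48 hr; ATP measured via CellTiter-Glo, 30 min dark incubation, luminescence.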
IL-1B inflam inh: inflammasome signaling inhibition, IL-1 beta readout. THP-1 LPS/ATP IL-1B secretion, AlphaLISA, 16 h; hits give low values. activity change, % at 57.5 µM. actives 4.7% (n = 360,000); in the data active = activity change below about -50%; inconclusive = mostly about -30% to -49%
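THP-1 cells pretreated 1 hr with compounds (up to 57.5 uM final), then stimulated with LPS (250 ng/mL final) plus ATP (1.25 mM final); secreted IL-1B measured by AlphaLISA after 16 hr, decreased signal indicating inhibition.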
Numbers stand for hits; – = inactive; ? = inconclusive; · = not tested or not shown; ! = not confirmed by another sample; [ ] = remark or other dose. This is a sample that favours compounds with a hit; in the whole collection about 18% have one here. Unless noted, calls come from the whole dose curve; as a rule, active = well fitted curve in the direction sought with a large enough effect; inconclusive = small, poorly fitted or top-dose-only effect, or another doubt; inactive = no such curve, though single readings can be large; an effect the other way counts as inactive or inconclusive.

SMILES	VP16 counter	RORgamma inh	DT40 TDP1 CPT	LDHA block	TDP1 cell noCPT	IL-1B inflam inh
O=C1NCCN1CCNc1nc(NCC2CC2)nc2cc(-c3ccccc3)sc12	·	·	?	–	21µM	·
COc1cc(OC)cc(C2=NC3(CCC(C)CC3)NC2=S)c1 (configuration not stated)	–	1.4µM	?	–	?	–
CC(=O)NNC(=O)COC(=O)c1ccccc1Sc1ccccc1C#N	·	·	·	–	·	·
Clc1cccc(C2=NC(c3cccs3)=Nc3ccc(Br)cc3N2)c1	·	·	16µM	–	15µM	·
CC1CCC(C(=O)NC(C(=O)OCC(=O)c2ccccc2)C(C)C)CC1 (configuration not stated)	·	·	18.4µM	–	18.4µM	·
CCCCN1CC(COCc2ccccc2)Oc2cccc(Oc3ccc(F)cc3)c2S1(=O)=O (configuration not stated)	·	·	?	–	?	–
Cc1nn(C)c2sc(C(=O)N3CCN(c4ncccn4)CC3)cc12	·	·	·	–	·	·
CCCCCNC(=O)C(c1cccc2ccccc12)n1c(=O)c(-c2ccccc2)nc2ccccc21 (configuration not stated)	·	·	13µM	–	15µM	–
COc1ccc(/C=C2\Oc3cc(OC(=O)C(C)(C)C)ccc3C2=O)c(OC)c1	·	·	·	–	·	·
COc1cccc(NC(=O)C2CCCN(c3nnc(-n4c(C)ccc4C)s3)C2)c1 (configuration not stated)	·	·	18µM	–	13µM	·
CCOC(=O)Cc1cnc(NC(=O)CSc2nc(C)cc(C)n2)s1	–	–	–	–	?	–
CCOC(=O)C1CCCN(C(=O)Cc2ccc(OC)c(OC)c2)C1 (configuration not stated)	–	–	–	–	–	–
CCc1ccccc1NC(=O)CSc1nnc(-c2cc(-c3ccc(Cl)cc3)n[nH]2)n1N	·	·	·	–	·	·
COc1ccc(-n2ncc(N(C)n3cccc3)c(Cl)c2=O)cc1	–	–	?	–	?	–
CCOC(=O)c1cc2c(=O)n3ccccc3nc2n(C(C)C)c1=NC(=O)c1c(-c2c(F)cccc2Cl)noc1C	–	–	8.2µM	–	8.2µM	–
O=C1SC(SC(=Nc2ccccc2)Nc2ccccc2)C(=O)N1c1ccccc1 (configuration not stated)	–	–	15µM	–	?	–
CC(C)Oc1ccc(C(=O)Nc2nnc(C3=COCCO3)o2)cc1	·	·	18µM	–	?	–
COC(C[C@@H]1O[C@H]1[C@H](O)COCc1ccccc1)OC	–	–	–	–	–	–
CCOC(=O)N1CCN(S(=O)(=O)c2ccc(C(=O)Nc3nc4ccc(F)cc4s3)cc2)CC1	–	–	8.2µM	–	6.5µM	–
c1ccc2[nH]c(CN3CCCC3)nc2c1	·	·	·	–	·	·
NC(c1ccccc1)c1csc(Nc2ccc(C(=O)NCCO)cc2)n1 (configuration not stated)	·	·	?	–	?	–
CCNC(=O)C1Cc2cc(S(=O)(=O)N(CC)CC)ccc2N1C(C)=O (configuration not stated)	·	·	·	–	·	·
COc1cc(N2CC(C(=O)O)CC2=O)cc(OC)c1OC (configuration not stated)	·	·	·	–	·	·
Cc1cc(=O)oc2cc(OC(C)C(=O)Nc3ccc(S(=O)(=O)NC(C)C)cc3)ccc12 (configuration not stated)	·	·	·	–	·	·
COc1ccc(-c2cc([C@H]3[C@@H]4C=CCC[C@@]4(C)C(=O)N3Cc3ccccc3)ccc2F)cc1OC	–	–	25.9µM	–	?	–
SMILES	VP16 counter	RORgamma inh	DT40 TDP1 CPT	LDHA block	TDP1 cell noCPT	IL-1B inflam inh
O=P(Cc1cccc2ccccc12)(c1ccccc1)c1ccccc1	·	·	?	–	20.6µM	–
O=C(CN1CCN(c2cnn(-c3ccccc3)c(=O)c2Cl)CC1)Nc1ccc2c(c1)OCCCO2	·	·	·	–	·	·
CCn1c(SCC(=O)Nc2ccccc2C)nc2nc3c(cc2c1=O)COC(C)(C)C3	–	–	?	–	10µM	?
CSc1nnnn1-c1cccc(NC(=O)c2cccc(Cl)c2)c1	·	·	·	–	·	·
CS(=O)(=O)Nc1cccc(-c2cc(NC=O)c3ncc(-c4ccc(F)cc4)n3c2)c1	·	·	23µM	–	?	–
CN(C)c1ncnc2c1ncn2[C@H]1CN(Cc2ccc(Cl)cc2)C[C@@H](CO)O1	·	·	?	–	–	–
C=CCNC(=S)NNC(=O)c1cc(O)ccc1O	–	–	–	–	–	–

Assay outcomes (PubChem BioAssay)
